# SMARCA2 act – SMARCA2 (BRM) function activators, primary screen, cell-based, luminescence, high throughput. MG213 cells, MMTV-luciferase reporter, dexamethasone, overnight. AID 652017, 2013. activation, % at 9.1 µM. actives 1% (n = 370,000); in the data active means activation above about 7.8%;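 further: 0% = vehicle wells and 100% = reference activator wells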
# ssDAF12 agonist – S. stercoralis DAF-12 nuclear receptor activators, primary screen, cell-based, luminescence, HEK293, GRIP1 co-expression, lit1-tk-luc; HEK293 ssDAF-12/GRIP1 lit1-tk-luc reporter; % of 3 µM dafachronic acid response; activation, % at 6.8 µM; actives 1% (n = 370,000); AID 652126, 2013;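 active means activation above the mean over all tested compounds plus 3 SD, cut at about 0.9% in these data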;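 further: 0% = DMSO-only wells and 100% = 3 µM delta7-dafachronic acid wells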
# DAX1 inh-1 – DAX1 (NR0B1) inhibitors on StAR promoter, primary screen, cell-based, luminescence, SF-1 (NR5A1), full-length DAX-1; HEK293T StAR-luciferase reporter, SF-1/DAX-1 repression relief; inhibition, % at 6.8 µM; actives 1.1% (n = 370,000); AID 652010, 2013;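 active means inhibition above the mean over all tested compounds plus 3 SD, cut at about 3.6% in these data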;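 further: 0% = DAX-1 cells with DMSO and 100% = cells lacking DAX-1 with DMSO; higher inhibition means more luminescence from relief of DAX-1 repression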
# hgDAF-12 ag – H. glycines DAF-12 receptor agonists, primary screen, cell-based, luminescence, HEK293, GAL4 fusion, UAS-luciferase | Nuclear hormone receptor DAF-12 (Heterodera glycines), GAL4 fusion | HEK293 GAL4-hgDAF12 UAS-luciferase reporter, agonist luminescence; normalized to butyrate control | activation, % at 6.8 µM | actives 1.8% (n = 370,000) | AID 687014, 2013;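 active means activation above a cutoff set at the mean of all screened compounds plus 3 SD, cut at about 10% in these data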;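 further: 0% = DMSO wells and 100% = sodium butyrate wells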
# DAX1 inh-2 – DAX1 (NR0B1) inhibitors, primary screen, cell-based, HEK293, Gal4-DAX1, luciferase luminescence; Nuclear receptor subfamily 0 group B member 1 (Homo sapiens), P51843; HEK293 Gal4-DAX1 luciferase reporter; inhibition, % at 6.75 µM; actives 0.99% (n = 340,000); AID 504766, 2011;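 active means inhibition above the mean over all tested compounds plus 3 SD, cut at about 4.2% in these data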;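 further: 0% = DAX1-transfected cells with DMSO and 100% = empty-vector control cells with DMSO; inhibition shows as a rise in luminescence from relieved DAX1 repression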
# Target sequence (P51843 207-470 limits assumed): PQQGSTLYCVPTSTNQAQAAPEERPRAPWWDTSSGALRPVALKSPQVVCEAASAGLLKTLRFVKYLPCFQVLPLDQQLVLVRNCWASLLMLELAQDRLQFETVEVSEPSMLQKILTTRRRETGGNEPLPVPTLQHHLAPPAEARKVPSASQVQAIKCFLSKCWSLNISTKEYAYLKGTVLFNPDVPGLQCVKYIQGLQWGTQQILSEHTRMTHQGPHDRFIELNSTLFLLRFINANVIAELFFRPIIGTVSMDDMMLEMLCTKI
# hcDAF12 agonist – H. contortus DAF-12 nuclear receptor activators, primary screen, cell-based, luminescence, HEK293, lit1-tk-luc reporter; HEK293 hcDAF-12 lit1-tk-luc reporter; 0% DMSO, 100% Δ7-dafachronic acid; actives 1.4% (n = 370,000); activation, % at 6.8 µM;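 active means activation above the mean of all tested compounds plus 3 SD, cut at about 5.5% in these data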;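 further: 100% = response to 3 µM Δ7-dafachronic acid high control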
# SMARCA2 conf – SMARCA2 (BRM) function activators, confirmation, cell-based, luminescence, triplicate | actives 30% (n = 3,500) | MG213 cells, MMTV-luciferase with dexamethasone, overnight; MG213 cells expressing E1A, Rb sequestered; DMSO wells 0%, reference activator 100% | AID 652260, 2013 | shares compounds with SMARCA2 act | activation, % at 9.1 µM;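 active means activation above its plate's cutoff, the mean activation of tested wells plus 3 SD, cut at about 7.9% in these data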
# VP16 Luc act – GAL4-VP16 luciferase reporter activation, counter-screen for SMARCA2 (BRM) activator project, cell-based, pG5luc, luminescence, high throughput | shares compounds with SMARCA2 act | HEK293 GAL4-VP16 pG5luc reporter; scaled: DMSO wells 0%, SAHA wells 100% | activation, % at 9.1 µM | actives 41% (n = 3,500) | AID 686939, 2013;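 active means activation above the solvent-only control well mean plus 3 SD, averaged across control plates, cut at about 5.2% in these data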
# Numbers without * were called inactive; . = no result given. Hits are enriched below; roughly 4.8% of the tested compounds scored in any of these assays.
SMILES,SMARCA2 act,ssDAF12 agonist,DAX1 inh-1,hgDAF-12 ag,DAX1 inh-2,hcDAF12 agonist,SMARCA2 conf,VP16 Luc act
Cc1ccc(C(=O)c2sc3nc4c(cc3c2N)CCC4)cc1,9.1*,0,0,5,0,2,8.4*,8.3*
COc1ccc(OC)c(/C=C/c2ccc3cccc(O)c3n2)c1,9.1*,-1,-1,-2,-2,-2,-16,13*
O=C(Nc1ccccc1)OCCCCOC(=O)Nc1ccccc1,-2,-1,-1,5,-1,-1,.,.
O=C(N/N=C/C(Br)=C/c1ccccc1)c1ccccc1F,13*,0,0,6,2,1,11*,12*
CCN(CC(=O)Nc1ccccc1OC)C(=O)C1CCC1,-2,-1,0,-1,0,1,.,.
CC(C)(C)N1NC(=O)Nc2ccccc2C1=O,9.6*,-1,-1,1,1,-2,-3,0
Cc1ccc2c(c1)cc(CN(Cc1ccco1)C(=O)N1CCOCC1)c1nnnn12,8.6*,-2,1,0,1,-1,12*,3
COc1cc(/C=C(\C#N)C(=O)N2CCOCC2)ccc1OCc1ccccc1,-3,0,1,3,1,1,.,.
Cc1ccc(O)c(C2=Nc3ccccc3N=C(c3cccc([N+](=O)[O-])c3)C2)c1,8.7*,0,-1,7,2,3,0,1
O=C1CN(C(=S)NC(=O)c2ccc(-c3ccccc3)cc2)CCN1,10*,0,0,-1,2,2,7,4
O=C(c1ccco1)N1CCN(C(c2cccs2)c2nnnn2C2CCCC2)CC1 (configuration not stated),-1,-1,0,2,-1,-2,.,.
CCOc1cc(/C=N/Nc2cccc(C(=O)O)c2)ccc1OC(=O)c1ccccc1,11*,1.1*,3,10,-4,2,5,18*
Nc1ccccc1-c1nnc(-c2ccc(-c3ccccc3)cc2)o1,9.2*,0,2,10,1,3,14*,11*
CNC(=O)NC(=S)NC(=O)c1ccc(OC)cc1,10*,-1,1,4,1,0,0,2
O=[N+]([O-])c1ccc(/C=N\N2CCN(c3ccc(Cl)cc3)CC2)cc1,-1,-1,0,-1,0,0,.,.
O=C(COc1ccccc1Cl)NC(=S)Nc1ccccc1N1CCCC1,11*,-1,0,-2,0,1,-3,0
O=C(Nc1ccc(Nc2ccccc2)cc1)N1CCOCC1,-3,-2,0,-1,1,-1,.,.
C=C1C(=O)[C@]23C[C@H]1CC[C@H]2[C@]1(C)[C@@H](OC(C)=O)CC[C@@](C)(C(=O)O)[C@H]1C[C@@H]3O,34*,-1,2,-1,.,1,9.1*,-2
COc1cccc(Cn2c(-c3nonc3N)nc3ccccc32)c1,-3,-2,-2,-1,-2,-1,.,.
CCOc1ccc(C(=O)c2ccc(OCC)c(N)c2)cc1N,8.6*,-1,0,7,0,2,6,6.5*
O=C(CNc1ccc2ccccc2c1)N/N=C/c1ccc(C(=O)O)cc1,1,-1,0,5,2,5,.,.
COC(=O)c1c(O)c2c([nH]c1=O)CCCC2,1,-1,1,-2,1,-1,.,.
CN(C)c1cc[n+](CC(=O)c2ccc(Br)cc2)cc1,-4,-2,-1,-3,-1,1,.,.
COCCn1c(C)cc(C(=O)COC(=O)c2ccc(-n3nc(C)cc3C)cc2)c1C,0,-1,1,-3,-1,-1,.,.
Cc1cn([C@H]2C[C@H](O)[C@@H](/C=C/C(=O)NCc3ccco3)O2)c(=O)[nH]c1=O,10*,0,-1,6,.,2,-1,1
SMILES,SMARCA2 act,ssDAF12 agonist,DAX1 inh-1,hgDAF-12 ag,DAX1 inh-2,hcDAF12 agonist,SMARCA2 conf,VP16 Luc act
C[C@H](NS(=O)(=O)c1ccc2c(c1)OCCCO2)C(=O)N1CCN(Cc2ccc(C#N)cc2)CC1,8.8*,-1,0,4,-1,2,-4,1
Cc1onc(-c2c(F)cccc2Cl)c1C(=O)NC(=S)NC1CCS(=O)(=O)C1 (configuration not stated),15*,-1,0,-3,0,2,0,0
COc1ccc(OCC(O)CN2CCN(Cc3ccc4c(c3)OCO4)CC2)cc1 (configuration not stated),-2,-1,-1,-1,-2,-2,.,.
CCOC(=O)Cc1nn(Cc2ccc(Cl)cc2)c(=O)c2ccccc12,8.8*,-2,0,-1,2,0,-4,1
COC(=O)/C=C1\S/C(=N/NC(=O)c2ccc(OC)cc2)NC1=O,3,-1,0,1,1,-1,.,.
Cc1cc(C)cc(NS(=O)(=O)c2c(C(=O)N3CCOCC3)c(C)n(C)c2C)c1,10*,-1,1,0,1,0,0,0
CC(NC(=O)CCSCc1ccccc1F)c1ccccc1 (configuration not stated),12*,-1,0,6,0,3,3,4
CNC(=S)NNC(=O)c1sc2cc(C(F)(F)F)cnc2c1-c1ccccn1,8.0*,-1,0,-4,-1,0,1,2
COc1ccc2nc(Nc3nc(C)c(C(C)=O)s3)sc2c1,9.7*,0,1,13*,2,1,-12,14*
NC(=O)C1CCCN(C(=S)Nc2ccccc2)C1 (configuration not stated),-2,-2,-1,1,-1,-3,.,.
